# Test results from ChEMBL document CHEMBL4513146, “CO-ADD screening of Karazin Kharkiv National University (Ukraine) compounds”.
# Entries with a potency or affinity are not part of this list.
# Legend:
# [1] = test system: Klebsiella pneumoniae; conditions: Concentration 32 ug.mL-1;; ASSAY_TEST Inhibition of Bacterial Growth; detection method Absorption (OD600); MEDIA CAMHB; plate type 384well; NBS; CORNING #3640; time 18 hr
# [2] = test system: Candida albicans; conditions: Concentration 32 ug.mL-1; ASSAY_TEST Inhibition of Fungal Growth; detection method Absorption (OD530)
# [3] = test system: Cryptococcus neoformans; conditions: Concentration 32 ug.mL-1; ASSAY_TEST Inhibition of Fungal Growth; detection method Resazurin; Absorption (OD600-OD570); plate type 384well; NBS; CORNING #3640
Structure (SMILES),Inhibition [1] [%],Inhibition [2] [%],Inhibition [3] [%]
Cc1cc2nn(CC(=O)Nc3cc(F)ccc3C)c(=O)n2c(Nc2ccc(C)c(F)c2)n1,11.43,3.99,-7.37
COc1ccccc1CNC(=O)CSc1nnc2c3cc(-c4ccc(C)cc4)nn3ccn12,-1.35,-1.83,-12.39
Cc1cc(C)cc(Nc2nc(C)cc3nn(CC(=O)Nc4ccc(F)cc4F)c(=O)n23)c1,15.5,32.59,-6.19
COc1ccc(NC(=O)Cn2nc3ccc(-c4ccc(Cl)cc4)nn3c2=O)cc1,12.68,0.32,-12.45
CCCc1nnc2c(=O)n(CC(=O)Nc3ccc(C#N)cc3)c3ccccc3n12,0.24,1.16,-7.04
Cc1ccccc1Oc1nc2ccccc2n2c(=O)n(CC(=O)Nc3ccccc3C(F)(F)F)nc12,7.22,11.93,-23.01
CCOC(=O)c1ccccc1NC(=O)Cn1nc2c(Oc3cccc(OC)c3)nccn2c1=O,5.46,0.95,-5.16
O=C(CSc1nnc2c(=O)n(-c3cccc(F)c3)ccn12)NCCc1ccccc1,-3.34,5.41,-10.18
COc1cc(OC)c(NC(=O)Cn2nc3ccc(Sc4cccc(F)c4)nn3c2=O)cc1Cl,2.02,6.91,-5.99
COC(=O)c1ccc(NC(=O)Cn2nc3c4sc(N5CCCC5)nc4ncn3c2=O)cc1,-7.74,1.38,-4.89
Cc1cccc(C)c1NC(=O)Cn1nc2c3c4c(sc3ncn2c1=O)CCCC4,12.26,11.56,-19.68
Cc1cc(C)cc(Nc2nc(C)cc3nn(CC(=O)Nc4cc(F)ccc4F)c(=O)n23)c1,17.33,4.37,-7.31
CSc1cccc(NC(=O)Cn2nc3c(Oc4ccccc4C)nccn3c2=O)c1,7.38,-0.96,-9.56
O=c1c2sccc2n2c(=O)n(Cc3c(F)cccc3Cl)nc2n1Cc1cccs1,11.77,-0.79,-29.08
COc1ccc(OC)c(NC(=O)Cn2nc3c(SCc4ccc(Cl)cc4)nccn3c2=O)c1,1.59,23.62,-18.91
Cc1cc2nn(CC(=O)Nc3cc(F)ccc3C)c(=O)n2c(Nc2ccc(F)c(C)c2)n1,15.58,4.23,-9.62
COc1ccc(C)cc1NC(=O)Cn1nc2c3cc(-c4ccc(Cl)cc4)nn3ccn2c1=O,15.75,-1.06,-27.09
Cc1cccc(CN(c2cc(C)cc(C)c2)S(=O)(=O)c2cccn3c(C)nnc23)c1,4.64,1.12,-10.57
Cc1ccc(CNC(=O)CSc2nnc3c(=O)n(-c4ccccc4)ccn23)cc1,13.24,3.44,-18.23
COc1cc(NC(=O)Cn2nc3c(SC4CCCCC4)nccn3c2=O)cc(OC)c1,18.11,13.52,-27.94
O=C(Cn1nc2c(SC3CCCCC3)nccn2c1=O)Nc1ccc(F)c(Cl)c1,0.9,5.93,-24.22
C=Cc1ccc(CN(c2ccc(F)c(F)c2)S(=O)(=O)c2cccn3cnnc23)cc1,8.42,2.5,-8.63
COc1ccc(N(Cc2cccc(Cl)c2)S(=O)(=O)c2ccc3nnc(C)n3c2)cc1,12.69,5,-5.62
Cc1nnc2c(SCC(=O)N3CCN(c4ccc(F)cc4)CC3)nc3ccccc3n12,12.85,2.24,-2.43
O=C(Cn1nc2c(SC3CCCCC3)nccn2c1=O)Nc1ccccc1Br,3.34,3.41,-1.71
Cc1ccccc1NC(=O)Cn1nc2c(SC3CCCCC3)nccn2c1=O,5.55,-0.37,-26.02
Cn1c(=O)c2ccc(C(=O)NC3CCCC3)cc2n2c(SCC(=O)Nc3cc(F)ccc3F)nnc12,7.15,0.81,-19.18
O=c1c2sccc2n2c(=O)n(Cc3ccc(Cl)cc3)nc2n1Cc1cccs1,-1.66,32.28,-17.8
O=C(CSc1nc2ccccc2n2cnnc12)NCc1ccccc1Cl,2.85,0.3,-14.6
Cc1ccc(Sc2ccc3nn(CC(=O)Nc4ccc(Br)c(C)c4)c(=O)n3n2)cc1,2.67,11.69,-8.57
